The panel holds about 83,000 compounds, 20% with a hit somewhere; the sample as a whole holds those more often.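 Interpretation: 100, growth as untreated; towards 0, rising growth inhibition; 0, no net growth; 0 to -100, cell death. Compounds scoring below 10 were considered active.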 Calls of active or inactive are those of the source.
Legend:
Assay in all cases: NCI-60 one-dose screen, 48 h (100 = growth as untreated, 0 = no growth, -100 = all killed)
Settings in all cases: 10 µM unless noted
DU-145 prostate = test system: DU-145 prostate
K-562 leukemia = test system: K-562 leukemia
MALME-3M melanoma = test system: MALME-3M melanoma
MDA-MB-231 breast = test system: MDA-MB-231 breast
RXF 393 renal = test system: RXF 393 renal
SF-268 CNS = test system: SF-268 CNS
SF-295 CNS = test system: SF-295 CNS
SF-539 CNS = test system: SF-539 CNS
UACC-257 melanoma = test system: UACC-257 melanoma
M14 melanoma = test system: M14 melanoma

Measured: growth

CCN(CC)CCOc1ccc(C(=O)/C=C\c2ccc(Cl)cc2Cl)cc1
active: K-562 leukemia 3.71% | UACC-257 melanoma 3.72% | M14 melanoma -37.4%
inactive: DU-145 prostate 51.7% | MALME-3M melanoma 42.4% | MDA-MB-231 breast 32.6% | RXF 393 renal 34% | SF-268 CNS 55.2% | SF-295 CNS 63.2% | SF-539 CNS 30%

COc1ccc(C/C(C)=C(\c2ccc(O)cc2)c2ccc(OCCN3CCCCC3)cc2)cc1
inactive: DU-145 prostate 90.8% | K-562 leukemia 22.8% | MALME-3M melanoma 87.6% | MDA-MB-231 breast 104% | RXF 393 renal 79.9% | SF-268 CNS 81.7% | SF-295 CNS 98.8% | SF-539 CNS 83% | UACC-257 melanoma 110% | M14 melanoma 40.4%

COc1ccc(Nc2ncc(C#N)c(NCCCNC(=O)C3CCC3)n2)cc1
active: RXF 393 renal -4.62%
inactive: DU-145 prostate 60.7% | K-562 leukemia 50.4% | MALME-3M melanoma 78.8% | MDA-MB-231 breast 56.5% | SF-268 CNS 30.7% | SF-295 CNS 76.8% | SF-539 CNS 28.5% | UACC-257 melanoma 113% | M14 melanoma 70.9%

FC(F)(F)c1[nH]ncc1-c1nc2ccc3[nH]ncc3c2c2c1CCCC2
inactive: K-562 leukemia 18.7% | MDA-MB-231 breast 14.5% | SF-295 CNS 24.3% | UACC-257 melanoma 17.6% | M14 melanoma 12.5%
active: DU-145 prostate 6.89% | MALME-3M melanoma 8.51% | RXF 393 renal -62.9% | SF-268 CNS 8.87% | SF-539 CNS -35.1%

Cc1nc(N/N=C/c2cn(-c3ccccc3)nc2-c2cc3ccccc3oc2=O)sc1N=Nc1ccccc1
inactive: DU-145 prostate 105% | K-562 leukemia 34% | MALME-3M melanoma 89.6% | MDA-MB-231 breast 87.7% | RXF 393 renal 94.6% | SF-268 CNS 94.9% | SF-295 CNS 81.6% | SF-539 CNS 87.7% | UACC-257 melanoma 94.5% | M14 melanoma 70.7%

Cc1nc2ccccc2c(/C=C/c2ccc(F)cc2)c1C(=O)/C=C/c1ccccc1
active: K-562 leukemia 6.31% | RXF 393 renal -3.77% | SF-539 CNS 1.11% | UACC-257 melanoma 7.87%
inactive: DU-145 prostate 10.2% | MALME-3M melanoma 31.1% | MDA-MB-231 breast 22.4% | SF-268 CNS 37.9% | SF-295 CNS 32.5% | M14 melanoma 12.4%

O=C1OCC2=C1C(c1ccccc1)c1cc3c(cc1N2CCO)OCCO3 (stereo not given)
active: DU-145 prostate -9.9% | SF-295 CNS 0.89% | SF-539 CNS -22.7% | M14 melanoma -21.8%
inactive: K-562 leukemia 10.5% | MALME-3M melanoma 67.1% | MDA-MB-231 breast 14.2% | RXF 393 renal 10.8% | SF-268 CNS 32.1% | UACC-257 melanoma 47.3%

O=C(O)c1cn(C2CC2)c2cc(N3CCN(C(=O)N/N=C/c4cccc5ccccc45)CC3)c(F)cc2c1=O
inactive: DU-145 prostate 104% | K-562 leukemia 103% | MALME-3M melanoma 101% | MDA-MB-231 breast 94.9% | RXF 393 renal 95.5% | SF-268 CNS 86.3% | SF-295 CNS 104% | SF-539 CNS 93.4% | UACC-257 melanoma 98.8% | M14 melanoma 93.1%

Nc1cc(Br)cc2c1[nH]c(=O)c1ccccc12
inactive: DU-145 prostate 106% | K-562 leukemia 92.5% | MALME-3M melanoma 124% | MDA-MB-231 breast 102% | RXF 393 renal 103% | SF-268 CNS 106% | SF-295 CNS 108% | SF-539 CNS 112% | UACC-257 melanoma 94.7% | M14 melanoma 114%

COc1cccc(-c2cn3nc(-c4cn(C)c5ccccc45)sc3n2)c1
inactive: DU-145 prostate 106% | K-562 leukemia 48% | MALME-3M melanoma 84.1% | MDA-MB-231 breast 85.6% | RXF 393 renal 104% | SF-268 CNS 94.8% | SF-295 CNS 96.3% | SF-539 CNS 94% | UACC-257 melanoma 97.5% | M14 melanoma 84.3%

N#C/C(=C\c1ccc(-c2cccc(Cl)c2)o1)C(=O)Nc1ncc(Cc2ccc(Cl)cc2)s1
inactive: DU-145 prostate 55.9% | K-562 leukemia 80.6% | MALME-3M melanoma 42.7% | MDA-MB-231 breast 34.1% | RXF 393 renal 86.7% | SF-268 CNS 72% | SF-295 CNS 45.3% | SF-539 CNS 56.6% | UACC-257 melanoma 23.9% | M14 melanoma 62.5%

OC1CSSC1Cn1cnc2c(Nc3ccc(OCc4cccc(F)c4)c(Cl)c3)ncnc21 (stereo not given)
inactive: RXF 393 renal 42.3% | UACC-257 melanoma 26.6%
active: DU-145 prostate -36.8% | K-562 leukemia -56.7% | MALME-3M melanoma -5.08% | MDA-MB-231 breast -59.2% | SF-268 CNS -41.5% | SF-295 CNS 4.71% | SF-539 CNS -3.08% | M14 melanoma -81.1%

Oc1ccc(-c2nc3ccc4[nH]ncc4c3c3c2CCCC3)c(F)c1
inactive: DU-145 prostate 37% | K-562 leukemia 19.5% | MALME-3M melanoma 24.9% | MDA-MB-231 breast 59.9% | RXF 393 renal 16% | SF-268 CNS 36.5% | SF-295 CNS 43.6% | SF-539 CNS 15.6% | UACC-257 melanoma 44.5% | M14 melanoma 16.7%

C=C1SC(=Nc2ccccc2Cl)N(C(=O)c2sc3ccccc3c2Cl)C1(C)C
inactive: DU-145 prostate 94% | K-562 leukemia 20.3% | MALME-3M melanoma 79.6% | MDA-MB-231 breast 50.5% | RXF 393 renal 93.8% | SF-268 CNS 85.2% | SF-295 CNS 27% | SF-539 CNS 54.3% | UACC-257 melanoma 98.4% | M14 melanoma 86.6%

COc1ccc(C(=O)Nc2ncc(Cc3ccc(Cl)cc3)s2)cc1
inactive: DU-145 prostate 12.6% | MALME-3M melanoma 57.2% | MDA-MB-231 breast 31.3% | SF-268 CNS 44.8% | UACC-257 melanoma 46.8%
active: K-562 leukemia 7.71% | RXF 393 renal 3.43% | SF-295 CNS 1.3% | SF-539 CNS -22.9% | M14 melanoma -29.4%

COc1ccc(-c2cc(-c3cc(OC)ccc3OC)nc(SCC(C)=O)c2C#N)cc1
inactive: DU-145 prostate 73.7% | K-562 leukemia 72.2% | MALME-3M melanoma 92% | MDA-MB-231 breast 50.9% | SF-268 CNS 65.8% | SF-295 CNS 58.5% | SF-539 CNS 64.9% | UACC-257 melanoma 93.5% | M14 melanoma 69.8%
active: RXF 393 renal -0.171%

CCN1C(=O)N(CC)C2C1NN=c1s/c(=C\c3ccc(OC)cc3)c(=O)n12 (stereo not given)
active: DU-145 prostate 6.18% | K-562 leukemia 8.38% | SF-539 CNS -21.4% | M14 melanoma 6.11%
inactive: MALME-3M melanoma 40.2% | MDA-MB-231 breast 16.3% | RXF 393 renal 33.9% | SF-268 CNS 49.4% | SF-295 CNS 13.2% | UACC-257 melanoma 56.3%

C=C[C@@]1(C)CC(=O)[C@@H](C(C)(C)c2cn(C)c3ccc(Br)cc23)C[C@@H]1O[Si](C)(C)C(C)(C)C
inactive: DU-145 prostate 95.4% | K-562 leukemia 104% | MALME-3M melanoma 92.2% | MDA-MB-231 breast 96.6% | RXF 393 renal 108% | SF-268 CNS 96.5% | SF-295 CNS 103% | SF-539 CNS 97.3% | UACC-257 melanoma 103% | M14 melanoma 91.7%

CS(=O)(=O)Nc1cc(-c2ccc3ncnc(Nc4ccc5c(cnn5Cc5ccncc5)c4)c3c2)cnc1Cl
inactive: DU-145 prostate 78.9% | K-562 leukemia 53.5% | MALME-3M melanoma 20.8% | MDA-MB-231 breast 43.4% | RXF 393 renal 21.1% | SF-268 CNS 45% | SF-295 CNS 84.5% | SF-539 CNS 50.3% | UACC-257 melanoma 59.4% | M14 melanoma 56.2%

C1CCC(N2CN3c4nonc4N4CN(C5CCCCC5)CN5c6nonc6N(C2)C3C45)CC1 (stereo not given)
inactive: DU-145 prostate 104% | K-562 leukemia 82.1% | MALME-3M melanoma 91.5% | MDA-MB-231 breast 106% | RXF 393 renal 103% | SF-268 CNS 96.5% | SF-295 CNS 91.6% | SF-539 CNS 101% | UACC-257 melanoma 99.2% | M14 melanoma 96%

Cc1cc(C(=O)CCCC(=O)c2cc(C)c(O)c(C)c2)cc(C)c1O
inactive: DU-145 prostate 109% | K-562 leukemia 27.4% | MALME-3M melanoma 92.3% | MDA-MB-231 breast 98.1% | RXF 393 renal 84.2% | SF-268 CNS 99% | SF-295 CNS 99.9% | SF-539 CNS 102% | UACC-257 melanoma 105% | M14 melanoma 98.6%

C=C1C(=O)O[C@H]2[C@H]1CC/C(COC(=O)NCc1ccc(Cn3c(=O)sn(-c4ccc(I)cc4)c3=O)cc1)=C\CC[C@@]1(C)O[C@@H]21
active: K-562 leukemia 7.33%
inactive: DU-145 prostate 47.9% | MALME-3M melanoma 82.3% | MDA-MB-231 breast 73.5% | RXF 393 renal 61.2% | SF-268 CNS 87.1% | SF-295 CNS 99.8% | SF-539 CNS 98.7% | UACC-257 melanoma 75.7% | M14 melanoma 73.1%

c1ccc(-c2nc3ccccc3[nH]2)c(OCCCCCOc2ccccc2-c2nc3ccccc3[nH]2)c1
active: K-562 leukemia -11.6% | SF-539 CNS 7.96%
inactive: DU-145 prostate 39.9% | MALME-3M melanoma 66.2% | MDA-MB-231 breast 70.5% | RXF 393 renal 81.1% | SF-268 CNS 55.1% | SF-295 CNS 87.3% | UACC-257 melanoma 71% | M14 melanoma 95.1%

O=C1/C(=C/c2ccccn2)SC(=S)N1N1CCOCC1
inactive: DU-145 prostate 104% | K-562 leukemia 103% | MALME-3M melanoma 92.2% | MDA-MB-231 breast 92% | RXF 393 renal 92.5% | SF-268 CNS 99% | SF-295 CNS 95.8% | SF-539 CNS 105% | UACC-257 melanoma 91.8% | M14 melanoma 100%

NS(=O)(=O)c1ccc(C(=O)NN2C(=O)c3ccccc3C2=O)cc1
inactive: DU-145 prostate 105% | K-562 leukemia 101% | MALME-3M melanoma 109% | MDA-MB-231 breast 109% | RXF 393 renal 120% | SF-268 CNS 92.8% | SF-295 CNS 98.7% | SF-539 CNS 113% | UACC-257 melanoma 110% | M14 melanoma 104%

Cc1ccc(S(=O)(=O)N2CCCN(c3nc(-c4ccccc4)nc4nc(-c5ccccc5)oc34)CC2)cc1
inactive: DU-145 prostate 113% | K-562 leukemia 97.3% | MALME-3M melanoma 111% | MDA-MB-231 breast 96.8% | RXF 393 renal 128% | SF-268 CNS 106% | SF-295 CNS 105% | SF-539 CNS 96% | UACC-257 melanoma 108% | M14 melanoma 110%
